{"source": "PubChem BioAssay AID1851", "about": "(National Center for Advancing Translational Sciences (NCATS), 2009)", "note": "Out of some 16,000 compounds screened, about 5,100 (32%) were called active. Not shown: some 25% with an inconclusive outcome. Calls come from the whole dose curve; as a rule, active = well fitted curve in the direction sought with a large enough effect; inconclusive = small, poorly fitted or top-dose-only effect, or effect the other way; inactive = no such curve, though single readings can be large or run the other way. The list shows a part of the results. % is set by controls: 0 for no effect and ±100 for the full control effect."}
{"molecular_target": "Cytochrome P450 3A4 (Homo sapiens) (UniProt P08684)", "sequence (P08684 whole entry, looked up)": "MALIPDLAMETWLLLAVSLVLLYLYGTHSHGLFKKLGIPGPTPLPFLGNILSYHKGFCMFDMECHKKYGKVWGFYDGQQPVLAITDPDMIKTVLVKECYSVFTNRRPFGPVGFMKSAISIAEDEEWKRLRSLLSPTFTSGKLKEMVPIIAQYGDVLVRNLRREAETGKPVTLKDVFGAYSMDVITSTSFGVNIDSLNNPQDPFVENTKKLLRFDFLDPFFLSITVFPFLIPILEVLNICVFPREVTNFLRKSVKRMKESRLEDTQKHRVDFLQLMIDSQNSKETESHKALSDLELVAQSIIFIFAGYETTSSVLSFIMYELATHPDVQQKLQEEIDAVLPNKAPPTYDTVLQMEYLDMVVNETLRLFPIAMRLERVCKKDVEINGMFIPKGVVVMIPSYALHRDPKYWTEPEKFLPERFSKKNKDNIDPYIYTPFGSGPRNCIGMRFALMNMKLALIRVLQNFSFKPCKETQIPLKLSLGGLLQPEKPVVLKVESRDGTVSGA", "assay": "Cytochrome panel assay with activity outcomes", "details": "recombinant CYP, pro-luciferin dealkylation, luminescence, p450-cyp3a4; series mostly up to 57.1 µM"}
{"smiles": "COc1cccc(/C=c2/s/c(=C(\\C#N)C(=O)N3CCOCC3)n(-c3ccccc3)c2=O)c1", "AC50": "inactive"}
{"smiles": "Cc1ccccc1-c1ccc2ncnc(NC3CC3)c2c1", "AC50": "3.16 µM (active)"}
{"smiles": "c1ccc2c(CC3NCCN3)cccc2c1", "activity, negative = inhibition": "-5.75% [at 11.4 µM] (inactive)"}
{"smiles": "COc1ccccc1-c1cc(NCc2cccc(C)c2)ncn1", "AC50": "6.31 µM (active)"}
{"smiles": "C[C@H](NC(=O)/C(C#N)=C/c1ccc(O)c(O)c1)c1ccccc1", "AC50": "3.16 µM (active)"}
{"smiles": "CC(=O)N1CCC2(CC1)CCN(c1ccc(-c3ccccc3)cc1)CC2", "AC50": "inactive"}
{"smiles": "C=CCn1c(COc2ccccc2)nnc1SCC(=O)N/N=C/c1ccc(C)cc1", "AC50": "3.16 µM (active)"}
{"smiles": "O=C(NC(=S)NNC(=O)c1cccs1)c1ccco1", "activity, negative = inhibition": "-0.791% [at 2.29 µM] (inactive)"}
{"smiles": "COc1ccccc1CNc1ncnc2ccc(-c3c(C)noc3C)cc12", "AC50": "12.6 µM (active)"}
{"smiles": "CC(C)c1ccc(Cn2ccc3c4c(N)nc(NC5CC5)nc4ccc32)cc1", "AC50": "6.31 µM (active)"}
{"smiles": "CC(C)NC[C@H](O)c1ccc(NS(C)(=O)=O)cc1", "AC50": "inactive"}
{"smiles": "COc1cccc2cc(C(=O)CC3(O)C(=O)N(Cc4ccccc4)c4ccccc43)c(=O)oc12", "note": "(stereo unspecified)", "AC50": "7.08 µM (active)"}
{"smiles": "COc1cc(Br)c(C(C)NC(=O)c2cccc(Br)c2)cc1OC", "note": "(stereo unspecified)", "AC50": "0.282 µM (active)"}
{"smiles": "O=C1c2ccccc2-c2ccc(NC(=O)[C@H]3CCCC[C@@H]3C(=O)O)cc21", "activity, negative = inhibition": "-29% [at 11.4 µM] (inactive)"}
{"smiles": "COc1ccc(N2CCN(Cc3nc4c(c(=O)n(C)c(=O)n4C)n3CC(C)=O)CC2)cc1", "AC50": "inactive"}
{"smiles": "O=C(O)CC/C=C\\CC[C@H]1[C@@H](N2CCCCC2)[C@@H](O)C[C@@H]1OCc1ccc(-c2ccccc2)cc1", "AC50": "inactive"}
{"smiles": "COc1ccc(OC)c2[nH]c(=O)c(CCNC(=O)COc3ccccc3)cc12", "AC50": "10 µM (active)"}
{"smiles": "COc1ccc(-n2ncc3c(NCC4CCCO4)ncnc32)cc1", "note": "(stereo unspecified)", "AC50": "inactive"}
{"smiles": "CCOC(=O)c1cncc(C(=O)O)c1", "activity, negative = inhibition": "1.77% [at 2.29 µM] (inactive)"}
{"smiles": "Cc1cnc(CNc2ncncc2-c2ccc3c(c2)OCO3)cn1", "AC50": "1.58 µM (active)"}
{"smiles": "CN(CC[C@@H](Oc1ccc(-c2ccccc2)cc1)c1ccc(F)cc1)CC(=O)O", "AC50": "inactive"}
{"smiles": "CCCC/C=C/C(NC(=O)C(C)(C)C)c1ccccc1", "note": "(stereo unspecified)", "AC50": "25.1 µM (active)"}
{"smiles": "O=c1[nH]c(SCc2c(Cl)c(Cl)c(Cl)c(Cl)c2Cl)nc(=S)[nH]1", "AC50": "3.16 µM (active)"}
{"smiles": "Cc1cc(C(=O)CSc2nnc(N)s2)c(C)n1CCc1ccc(F)cc1", "AC50": "0.316 µM (active)"}
{"smiles": "C=CCN=C1CC(C)(C)CC(=O)/C1=C(/O)CCC(=O)OC", "AC50": "inactive"}
{"smiles": "O=C(O)NCC1CCCCC1", "note": "(tested in a mixture with another compound)", "activity, negative = inhibition": "-26.5% [at 11.4 µM] (inactive)"}
{"smiles": "Cc1ccc2c(c1)N(CC(=O)NCc1cccs1)C(=O)C(C)O2", "note": "(stereo unspecified)", "activity, negative = inhibition": "-21.8% [at 2.29 µM] (inactive)"}
{"smiles": "COc1cccc(-c2cc(NCc3cnc(C)cn3)ncn2)c1", "AC50": "25.1 µM (active)"}
{"smiles": "CCn1cc(C(=O)O)c(=O)c2cnc(N3CCCC3)nc21", "AC50": "inactive"}
{"smiles": "O=C(O)c1cscc1Cc1cccs1", "activity, negative = inhibition": "17.7% [at 11.4 µM] (inactive)"}
{"smiles": "NC(N)=NC(=O)c1nc(Cl)c(N)nc1N", "AC50": "inactive"}
{"smiles": "Cc1cccc(CNc2ncncc2-c2ccccc2C)c1", "AC50": "0.398 µM (active)"}
{"smiles": "O=S(=O)(Nc1ccc(Cc2ccncc2)cc1)c1ccc(Br)cc1", "AC50": "0.355 µM (active)"}
{"smiles": "COc1ccc(-c2nc3cnc(N4CCOCC4)nc3n(CCC#N)c2=O)cc1", "AC50": "inactive"}
{"smiles": "CO[C@@H]1COC(=O)CCC[C@@H](C)[C@H](OC)COC(=O)[C@H](Cc2ccccc2)NC(=O)C/C=C\\[C@H]1C", "AC50": "3.98 µM (active)"}
{"smiles": "O=C(NN=C1C2CC3CC(C2)CC1C3)c1ccncc1", "AC50": "25.1 µM (active)"}
{"smiles": "COc1ccc(Cn2c(SCc3ccccc3C)nc3cc(OC)c(OC)cc3c2=N)cc1", "AC50": "8.91 µM (active)"}
{"smiles": "COc1cccc(-c2ccc3ncnc(NCc4cccnc4)c3c2)c1", "AC50": "1 µM (active)"}
{"smiles": "CSc1c(-c2ccccc2)nc2ccccc2c1C(=O)O", "AC50": "inactive"}
{"smiles": "C[C@H](CO)NC(=O)[C@@H]1C[C@H]1[C@@H](NP(=O)(c1ccccc1)c1ccccc1)c1ccccc1", "AC50": "12.6 µM (active)"}
{"smiles": "O=C1[C@@H]2[C@@H](C(=O)N1c1ccc(OCc3ccccc3)cc1)[C@@H]1c3ccccc3[C@@H]2[n+]2ccccc21", "activity, negative = inhibition": "-9.33% [at 11.4 µM] (inactive)"}
{"smiles": "CN(C)CCOC(=O)C1(c2ccccc2)CCOCC1", "AC50": "inactive"}
{"smiles": "O=C(O)CCSC1=NCCN1", "activity, negative = inhibition": "-3.67% [at 11.4 µM] (inactive)"}
{"smiles": "O=C(O)c1ccccc1C1c2ccccc2Oc2ccccc21", "activity, negative = inhibition": "26.1% [at 11.4 µM] (inactive)"}
{"smiles": "CCN1CCc2nc(NC(=O)c3ccc4c(c3)OCCO4)sc2C1", "AC50": "14.1 µM (active)"}
{"smiles": "Cc1cccc(NC(=O)C2(c3ccc([N+](=O)[O-])cc3)CCCC2)c1", "activity, negative = inhibition": "-2.71% [at 2.29 µM] (inactive)"}
{"smiles": "C=CCn1c(SCc2ccc(C(=O)Nc3ccccc3)cc2)nnc1-c1ccccc1", "AC50": "4.47 µM (active)"}
{"smiles": "COc1cc(=O)n(C)c2c(OC[C@@H](O)C(C)(C)O)cccc12", "AC50": "inactive"}
{"smiles": "CCCCN(C(=O)Nc1ccc(OCC)cc1)C1CCN(C(C)=O)CC1", "AC50": "inactive"}
{"smiles": "C=C(CC1([C@@H](NP(=O)(c2ccccc2)c2ccccc2)[C@H]2C[C@@H]2CCCC)CC1)c1cccc(OC)c1", "AC50": "2.51 µM (active)"}
{"smiles": "O=[N+]([O-])c1ccc(-c2cnc(SCc3ccccc3Cl)[nH]2)cc1", "AC50": "14.1 µM (active)"}
{"smiles": "N#Cc1ccc(-c2ccccc2)nc1SCC(=O)c1cccc(Cl)c1", "AC50": "inactive"}
{"smiles": "O=C(O)c1ccccc1Nc1ccccc1", "AC50": "inactive"}
{"smiles": "c1ccc(CCSc2nccn2-c2ccccc2)cc1", "AC50": "14.1 µM (active)"}
{"smiles": "CC(=O)Nc1ccc(S(=O)(=O)NCCc2ccc(F)cc2)cc1", "activity, negative = inhibition": "-13.3% [at 2.29 µM] (inactive)"}
{"smiles": "COc1ccc(/C=N/NC(=O)c2cc(-c3ccc(C)cc3C)nc3ccccc23)cc1COC(C)=O", "activity, negative = inhibition": "14.1% [at 0.457 µM] (inactive)"}
